The values that follow come from PubChem BioAssay (NCATS).

Common to all, as to assay: Cytotoxic Profiling of Annotated Libraries Using Quantitative High-Throughput Screening (AID 1296008); also: nearly all actives have a fitted effect of over 60% in size
Holding throughout (conditions): Five cell lines viability, CellTiter-Glo ATP luminescence, 48-72 h; max response: hits give low values

The subject of one experiment is CRL-7250. The method in brief:
(§1)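 Cytotoxicity was measured as CellTiter-Glo ATP luminescence, read after 10 min at room temperature. Compound treatment of the cells lasted 48 or 72 hr at 37 degrees Celsius in a qHTS format.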

For the next experiment, the system named is HEK293. The method in brief:
as §1

The test system of the next experiment is HaCat. The procedure, abridged: as §1
The next experiment deals with KB-3-1. The procedure, abridged:
as §1

The next experiment has as its system NIH3T3. The procedure, abridged: as §1

Molecules are shown by their SMILES. Where “and” joins values, the source holds several entries; their conditions need not be identical. Equal entries are not always repeated. Results filed as inconclusive are left out. Values without a mark were called inactive. Calls of active or inactive are those of the source. Calls follow the shape of the dose curve; as a rule, active = well fitted inhibition curve with a large enough effect; inconclusive = small, poorly fitted or top-dose-only effect; inactive = flat fitted curve, though single readings scatter.
% is scaled to controls: 0 for no effect and ±100 for the full control effect; potency is read from the fitted curve at half-maximal effect.

With `COC(=O)c1cc(CN2CCN(C(=N)N)CC2)cc(C(=O)N2CCN(C(=O)c3ccc(C(=N)N)cc3)CC2)c1`, the call in the experiment on CRL-7250, in the experiment on HEK293 and in the experiment with NIH3T3 was inactive. The max response was 1.52% in the experiment with HaCat and 2.44% in the experiment with KB-3-1.
Consider `C=CC1(C)CC2=CCC3C(C)(C(=O)O)CCCC3(C)C2CC1OC(C)=O` (stereo not given), for which the call in the experiment with CRL-7250, in the experiment with HEK293 and with NIH3T3 was inactive. In addition, the max response was -6.85% in the experiment with HaCat and 0.0592% in the experiment on KB-3-1.
In the case of `C[C@H](NCc1ccc(OCc2ccccc2F)cc1)C(N)=O`, the compound was classed as inactive in the experiment on CRL-7250, with HEK293 and in the experiment on HaCat. The values for the max response in the experiment with KB-3-1 and in the experiment with NIH3T3 were -7.57% and 1.69%, respectively.
On to `CC1OC(O[C@H]2[C@@H](O)C[C@@]3(C)C([C@H](O)C[C@]4(C)C3CC=C3C5CC(C)(C)CC[C@]5(C(=O)OC5OC(CO)C(O)C(O)C5OC5OCC(OC6OCC(OC7OCC(O)C(O)C7O)C(O)C6O)C(OC6OCC(O)(CO)C6O)C5O)CC[C@]34C)[C@]2(C)CO)C(O)C(O)C1O` (stereo not given in full), for which the outcome with CRL-7250, with HEK293, in the experiment on HaCat and in the experiment with NIH3T3 was inactive. Moreover, the max response with KB-3-1 was 0.161%.
`Cc1ccc(Sc2cncc3sc(C(N)=O)cc23)cc1`: the call in the experiment with CRL-7250, in the experiment with HEK293, in the experiment on KB-3-1 and in the experiment with NIH3T3 was inactive. The max response in the experiment with HaCat was -4.86%.
`CC(C)(O)CNc1nc(Nc2ccnc(C(F)(F)F)c2)nc(-c2cccc(C(F)(F)F)n2)n1`: the max response was -2.34% and 1.41% with CRL-7250; 4.85% in the experiment with KB-3-1; 3.44% and -5.61% with NIH3T3. Moreover, in the experiment with HEK293, the Potency is 14.8 µM (active). Also, the result in the experiment on HaCat was inactive.
`COC(=O)C1=CO[C@@H](O[C@@H]2O[C@H](CO)[C@@H](O)[C@H](O)[C@H]2O)[C@@H]2[C@@H](C(=O)OC)[C@@H](O)C(O)[C@H]12` (stereo not given in full): the max response in the experiment on CRL-7250 is -2.23%; in the experiment on KB-3-1, 0.336%; in the experiment with NIH3T3 it was 1.13%. Besides, the compound was classed as inactive in the experiment with HEK293 and with HaCat.
Consider `OC[C@H]1O[C@@H](Oc2cc(O)cc(-c3cc4ccc(O)cc4o3)c2)[C@H](O)[C@@H](O)[C@@H]1O`, for which the max response with CRL-7250 was 0.0775%; with HaCat, -4.29%; in the experiment on KB-3-1 it was 4.55%; with NIH3T3, 4.16%. For the same compound, in the experiment on HEK293, the result was inactive.
Turning to `CCCC(N[C@@H](C)C(=O)N1[C@H](C(=O)O)C[C@@H]2CCCC[C@@H]21)C(=O)OCC` (stereo not given in full), the compound was classed as inactive in the experiment with CRL-7250, in the experiment on HEK293, in the experiment on HaCat, in the experiment with KB-3-1 and in the experiment on NIH3T3.
In the case of `CC[C@H](C)/C=C(C)/C=C/C(=O)Cc1cc(O)c(C)c(O)c1C=O`, the max response with CRL-7250 is -3.98%; with HaCat, 4.71%; with KB-3-1, 7.23%; with NIH3T3, 3.96%. Besides, the outcome with HEK293 was inactive.
With `COC(=O)C1=CO[C@@H](O[C@@H]2O[C@H](CO)[C@@H](O)[C@H](O)[C@H]2O)[C@@H]2[C@@H](C)[C@@H](O)C[C@H]12`, the results for the max response with CRL-7250, in the experiment on HaCat and in the experiment with NIH3T3 were -3.5%, -10.2% and 2.94%, respectively. Moreover, the compound was called inactive in the experiment on HEK293 and in the experiment with KB-3-1.
For the compound `COc1c(C)c(OCC=C(C)C)cc2c1C(=O)NC2=O`, the figures for the max response in the experiment with CRL-7250, in the experiment with HaCat and in the experiment with NIH3T3 were -3.35%, -14.7% and -1.16%, respectively. Besides, the compound was classed as inactive with HEK293 and in the experiment on KB-3-1.
For `CC(=O)O[C@@H]1[C@H](O[C@@H]2OC[C@](O)(CO)[C@H]2O)[C@@H](O[C@@H]2O[C@@H](C)[C@H](O)[C@@H](O)[C@H]2O)[C@H](OC(=O)[C@]23CCC(C)(C)C[C@H]2C2=CCC4[C@@]5(C)C[C@H](O)[C@H](O[C@@H]6O[C@H](C(=O)O)[C@@H](O)[C@H](O)[C@H]6O)[C@@](C)(C(=O)O)C5CC[C@@]4(C)[C@]2(C)CC3)O[C@@H]1C` (stereo not given in full), the max response in the experiment with CRL-7250 is -0.437%; in the experiment with NIH3T3, 2.52%. The outcome in the experiment on HEK293, with HaCat and in the experiment with KB-3-1 was inactive.
As to `COc1cc([C@H]2OC[C@@H]3[C@@H](c4ccc(O[C@@H]5O[C@H](CO)[C@@H](O)[C@H](O)[C@H]5O)c(OC)c4)OC[C@]23O)ccc1O`, the max response with CRL-7250 was -6.95%; in the experiment with KB-3-1, 3.2%. In addition, the compound was classed as inactive with HEK293, in the experiment on HaCat and with NIH3T3.
`N#CC1C(=O)Nc2scc(-c3ccc(-c4ccccc4O)cc3)c2C1=O` (stereo not given): the max response is -4.61% with CRL-7250 and 1.11% in the experiment with HaCat. Further, the compound was called inactive in the experiment with HEK293, in the experiment with KB-3-1 and with NIH3T3.
As to `Cn1c(=O)cc(N2CCCC(N)C2)n(Cc2ccccc2C#N)c1=O` (stereo not given), the max response with CRL-7250 is -7.54%; in the experiment on HaCat, 0.732%; in the experiment on KB-3-1, 8.99%. In addition, the call with HEK293 and with NIH3T3 was inactive.
As for `COc1ccccc1[C@@H]1C2=C(CC(C)(C)CC2=O)Nc2n[nH]c(C(F)(F)F)c21`, in the experiment on CRL-7250, the max response was 3.92%. Moreover, the result in the experiment with HEK293, in the experiment with HaCat, with KB-3-1 and in the experiment with NIH3T3 was inactive.
Regarding `C=C1[C@@H]2[C@H]3OC(=O)C(=C)[C@@H]3CC[C@@](C)(O)[C@@H]2C[C@@H]1O[C@@H]1O[C@H](CO)[C@@H](O)[C@H](O)[C@H]1O`, the max response in the experiment with CRL-7250 is -4.93%; with HaCat, -10.8%; in the experiment on KB-3-1 it was 1.42%; with NIH3T3, -3.98%. Further, the result in the experiment with HEK293 was inactive.
On to `CC(=O)NC(C(=O)OC1CCC(C)(C)C2CC=C3C(=O)OCC3(O)C12C)C(C)C` (stereo not given), for which the max response is 3.06% in the experiment on CRL-7250, -11.8% in the experiment with HaCat and -6.26% in the experiment with NIH3T3. Moreover, the result with HEK293 and in the experiment on KB-3-1 was inactive.
